High-throughput results (PubChem BioAssay)
This is a sample that favours compounds with a hit; in the whole collection about 3.9% have one here.
MITF act: activators of MITF-driven TRPM1 promoter reporter, primary screen, cell-based, SK-MEL-5, luciferase, single point; activation, % at 12.5 µM; 300,000 tested, 0.75% active; SK-MEL-5 TRPM1-promoter luciferase, 24 h; % of positive control, neutral wells = 0;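 active means mean activation of at least 80% with every replicate also reaching 80%; inconclusive means mean reaches 80% but some replicate falls short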
HSF1 activator: HSF-1 activators, primary screen, NIH3T3-HGL cells, MG132 stress, luminescence, single point; NIH3T3-HGL HSF-1 luciferase reporter, 8 h; 100% = twice DMSO control signal; 300,000 tested, 1.7% active; activation, % at 9 µM;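 active means mean replicate activation of at least 50% with a set share of replicates each reaching 50%; inconclusive means only one of those two conditions met; inactive means mean below 50% and too few replicates reaching it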
esBAF inh: Bmi1 luciferase reporter increase in mESCs, primary screen, esBAF inhibitor project, mouse ES cells, Bmi1 luciferase knock-in, single point; AID 602393, 2012; 350,000 tested, 2% active; 24 h; 100% = twice the neutral-well signal; reporter increase, % at 12.5 µM; in the data active means activation above about 40%; inconclusive means no clear call, values can overlap the other calls;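 further: a rise in the Bmi1 reporter signal indicates esBAF inhibition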
Wnt act: Wnt/beta-catenin pathway activators, primary screen, cell-based, plate reader, single point; Wnt/beta-catenin reporter cell assay, activator; activation, % at 9.35 µM; 300,000 tested, 1.2% active; in the data active means activation above about 30%, passing the limit was not always enough; inconclusive means no clear call, values can overlap the other calls
HSF1 inhib: HSF1 inhibitors in luciferase reporter cells, primary screen, cell-based, NIH3T3, luminescence. NIH3T3-HGL HSE-luciferase, MG132-induced, luminescence 8 h; active compounds read low. activity change, negative = inhibition, % at 7.5 µM (by protocol). 300,000 tested, 0.77% active. AID 2098, 2009;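 active means more than half of replicate wells show activity change below -50%, luminescence cut by over half; inconclusive means some wells, but at most half, below -50%; inactive means no replicate well below -50%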;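 further: luciferase reports HSF-1 transcriptional activity via heat shock element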
Of the large screens only hits and unclear results are named; the others gave an inactive call.

CO[C@H]1CN(C)C(=O)c2ccc(NS(=O)(=O)c3cccc(F)c3)cc2OC[C@@H](C)NC[C@@H]1C	none (no result: MITF act, HSF1 activator, Wnt act, HSF1 inhib)
O=C(Nc1ccccc1)c1ccc2nc(-c3ccco3)c(-c3ccco3)nc2c1	HSF1 activator 56 (no result: Wnt act)
COc1ccc(-c2cc(-c3ccc(OC)cc3)[nH]n2)cc1	MITF act inconclusive, esBAF inh 64.0, Wnt act 49.1
Cc1nc(-c2ccc(Cl)cc2)sc1C1(C)CC(c2cccc(F)c2)=NO1 (stereo unspecified)	esBAF inh 46
COC(=O)c1ccccc1NC(=O)Nc1cccs1	HSF1 activator 66 (no result: Wnt act)
CC(NC(=O)c1cc(-c2ccccc2)nc2ccccc12)C1CCCO1 (stereo unspecified)	HSF1 activator 52 (no result: MITF act, esBAF inh, Wnt act)
Cc1ccc(S(=O)(=O)N(C)C[C@H]2Oc3ccc(NC(=O)Cc4cn(C)c5ccccc45)cc3C(=O)N([C@@H](C)CO)C[C@H]2C)cc1	none (no result: MITF act, HSF1 activator, Wnt act, HSF1 inhib)
O=C(c1ccco1)N1CCN(S(=O)(=O)Cc2ccc(Cl)cc2)CC1	Wnt act 42 (no result: esBAF inh)
O=C(Nc1ccc(S(=O)(=O)N2CCCCCC2)cc1)c1[nH]ncc1[N+](=O)[O-]	HSF1 activator 107
COCc1cc(=O)[nH]c2cc(NC(=O)C3CC3)c(C)cc12	Wnt act 50.0 (no result: esBAF inh)
Cc1ccc(Nc2nc(COC(=O)COc3ccc(C=O)cc3)cs2)cc1	esBAF inh 48.7
O=C(/C=C/c1ccc(Cl)cc1Cl)N1CCc2ccccc21	HSF1 activator 55, Wnt act 48 (no result: esBAF inh)
CC(=O)c1ccc(NC(=O)C2(c3ccccc3)CCOCC2)cc1	esBAF inh 55
CN(C)CCCNC(=O)C[C@@H]1CC[C@@H]2[C@H](COC[C@@H](O)CN2CC2CCCC2)O1	none (no result: MITF act, HSF1 activator, Wnt act, HSF1 inhib)
Cc1ccc(C(C(=O)NCC2CCCO2)N(C(=O)c2snc(C(N)=O)c2N)c2ccc3c(c2)OCCO3)cc1 (stereo unspecified)	none
COc1ccc(/C=C2\CCC(C3CCCC3)C2=O)cc1 (stereo unspecified)	MITF act 97.7, esBAF inh 56.3
COc1cc2ccccc2cc1C(=O)Nc1cccnc1	esBAF inh 48
CO[C@@H]1CN(C)C(=O)c2cc(NC(C)=O)ccc2OC[C@@H](C)N(C(=O)Cc2cccnc2)C[C@H]1C	none (no result: MITF act, HSF1 activator, Wnt act, HSF1 inhib)
COc1ccc(-n2nc(C(=O)NCC(=O)N3CCN(c4ccc(F)cc4)CC3)c3ccccc3c2=O)c(OC)c1	none
Cc1noc(C)c1NC(=O)N(C)C[C@H]1Oc2ncc(C#CC3CCCCC3)cc2C(=O)N([C@H](C)CO)C[C@@H]1C	none (no result: MITF act, HSF1 activator, Wnt act, HSF1 inhib)
O=C(Nc1cccc(Cl)c1)N[C@H]1CC[C@H](CCNC(=O)C2CC2)O[C@H]1CO	none (no result: MITF act, HSF1 activator, Wnt act, HSF1 inhib)
Cc1ccc(S(=O)(=O)N(C)C[C@H]2Oc3c(NS(C)(=O)=O)cccc3C(=O)N([C@@H](C)CO)C[C@@H]2C)cc1	none (no result: MITF act, HSF1 activator, Wnt act, HSF1 inhib)
Cc1nn(-c2ccccc2)c(N)c1Sc1cccc([N+](=O)[O-])c1	none
C[C@@H]1CCCCO[C@@H](CN(C)C(=O)Cc2ccccc2)[C@H](C)CN([C@H](C)CO)C(=O)c2cc(NC(=O)Nc3ccccc3)ccc2O1	none (no result: MITF act, HSF1 activator, Wnt act, HSF1 inhib)
C[C@H]1CN([C@@H](C)CO)C(=O)c2cccc(NC(=O)c3ccc(-c4nccs4)cc3)c2O[C@@H]1CN(C)Cc1ccc(C(=O)Nc2ccccc2N)cc1	none (no result: MITF act, HSF1 activator, Wnt act, HSF1 inhib)
CCCNC(=O)Nc1ccc2c(c1)OC[C@H](C)N(C)C[C@H](C)[C@@H](OC)CN(C)C2=O	none (no result: MITF act, HSF1 activator, Wnt act, HSF1 inhib)
O=C(CCN1CCCCC1)N[C@H]1C=C[C@@H](CC(=O)N2CCC(Cc3ccccc3)CC2)O[C@H]1CO	none (no result: MITF act, HSF1 activator, Wnt act, HSF1 inhib)
CCCOC(=O)c1ccc(NC(=O)c2ccoc2C)cc1	HSF1 activator 56 (no result: esBAF inh, Wnt act)
COc1ccc(CN(C)C[C@@H]2OCCCC[C@@H](C)Oc3ccc(NC(=O)Nc4ccccc4)cc3C(=O)N([C@H](C)CO)C[C@@H]2C)cc1	none (no result: MITF act, HSF1 activator, Wnt act, HSF1 inhib)
Cc1ccc(N=Nc2ccc(O)c3ncccc23)cc1	HSF1 activator 123 (no result: esBAF inh)
Cc1ccc(/C=N/Nc2cccc3cccnc23)c(O)c1	HSF1 activator 68
Cc1cccc(NC(=O)c2cc(-c3ccc(C)c(C)c3O)n[nH]2)c1	esBAF inh 43.4
COc1ccc(CCOC(=O)c2ccc(NC(=O)CC#N)cc2)cc1	none
Nc1c(-c2cccc([N+](=O)[O-])c2)nc2ccccn12	esBAF inh 59.0
CN(Cc1ccccc1)S(=O)(=O)c1ccc(Cl)c(C(=O)O)c1	none
